Results: PMC4336329 (PLoS ONE, 2015)
The whole screen tested about 310,000 compounds, of which about 14,000 (4.5%) showed an effect of 50% or more. Effects have a minus sign here. The sample as a whole holds a higher share of strong results than the screen did.

Each compound was assayed against human ether-à-go-go-related gene (hERG) potassium channel (human, UniProt Q12809) (assay: primary screen, population patch clamp on CHO cells stably expressing hERG; higher = less effect of the substance).
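Also: peak tail current of the secondary pulse compared with the same well before compound.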

Sequence of human ether-à-go-go-related gene (hERG) potassium channel (Q12809 whole entry, looked up): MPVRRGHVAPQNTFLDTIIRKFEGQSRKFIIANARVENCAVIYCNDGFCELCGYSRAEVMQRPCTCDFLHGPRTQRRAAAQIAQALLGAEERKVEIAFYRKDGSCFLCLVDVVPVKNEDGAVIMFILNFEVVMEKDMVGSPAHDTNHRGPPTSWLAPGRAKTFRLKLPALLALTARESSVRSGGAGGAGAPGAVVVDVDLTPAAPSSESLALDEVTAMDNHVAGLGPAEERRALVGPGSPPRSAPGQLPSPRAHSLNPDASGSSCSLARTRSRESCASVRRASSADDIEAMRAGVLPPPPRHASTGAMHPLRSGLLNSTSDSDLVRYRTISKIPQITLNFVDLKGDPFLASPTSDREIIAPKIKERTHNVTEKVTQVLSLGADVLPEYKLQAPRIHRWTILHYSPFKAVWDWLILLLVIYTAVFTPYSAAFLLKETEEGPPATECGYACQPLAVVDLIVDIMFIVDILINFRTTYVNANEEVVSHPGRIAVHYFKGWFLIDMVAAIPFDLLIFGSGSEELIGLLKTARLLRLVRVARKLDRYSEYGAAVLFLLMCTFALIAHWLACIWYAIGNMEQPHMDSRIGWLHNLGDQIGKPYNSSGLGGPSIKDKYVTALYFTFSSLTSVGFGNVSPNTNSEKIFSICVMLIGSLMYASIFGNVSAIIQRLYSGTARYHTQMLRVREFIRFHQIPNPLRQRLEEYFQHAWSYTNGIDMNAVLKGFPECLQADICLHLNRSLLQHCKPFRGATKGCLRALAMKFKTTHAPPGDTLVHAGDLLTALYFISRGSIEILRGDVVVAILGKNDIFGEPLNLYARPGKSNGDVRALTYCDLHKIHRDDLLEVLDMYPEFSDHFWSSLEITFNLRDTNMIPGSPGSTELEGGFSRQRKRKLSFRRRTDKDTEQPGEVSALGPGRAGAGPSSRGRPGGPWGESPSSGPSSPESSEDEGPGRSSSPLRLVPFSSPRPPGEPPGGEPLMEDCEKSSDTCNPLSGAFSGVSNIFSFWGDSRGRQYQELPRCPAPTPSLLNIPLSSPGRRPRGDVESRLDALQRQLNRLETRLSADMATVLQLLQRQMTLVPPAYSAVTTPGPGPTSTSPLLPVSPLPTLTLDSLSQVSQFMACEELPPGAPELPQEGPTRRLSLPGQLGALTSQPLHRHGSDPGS

| Structure (SMILES) | hERG current change (%, negative = inhibition) at 10uM |
| --- | --- |
| COc1nc(N)c(S(=O)(=O)c2ccccc2)cc1C#N | -19% |
| Cc1[nH]n(-c2ccc([N+](=O)[O-])cc2)c(=O)c1C=NCCN1CCN(C(=O)c2ccc(F)cc2)CC1 | -73.7% |
| CN1CCN(CCCNC(=O)c2ccc3c(=O)n(CCc4ccccc4)c(=O)[nH]c3c2)CC1 | 15.3% |
| CN1C(=O)N(C)C(=O)C(CCc2ccccn2)(CCc2ccccn2)C1=O | 3.54% |
| CCN(C(=O)c1ccccc1F)c1nc(-c2ccc(OC)cc2)cs1 | 22.8% |
| O=C(CSc1nc2ccccc2s1)N/N=C/c1ccccc1C(=O)O | 30.5% |
| Cc1nc(Sc2ccc(Cl)cc2)c(C#N)c(C)c1[N+](=O)[O-] | 6.1% |
| CCOC(=O)CCc1c(C)nc2cc(-c3ccc(Cl)cc3)[nH]n2c1=O | -7.09% |
| CC1C(=O)CC(c2ccccc2)NC1c1ccccc1 (stereo not shown) | -7.08% |
| O=C(Nc1cccc(-c2cn3ccccc3n2)c1)c1cccc(Cl)c1 | 4.75% |
| O=[N+]([O-])c1cc(CS(=O)(=O)Oc2ccc(Cl)cc2)c(O)c([N+](=O)[O-])c1 | 15.1% |
| CC(OC(=O)Cc1n[nH]c(=O)c2ccccc12)C(=O)Nc1ccc(F)cc1Cl (stereo not shown) | 2.32% |
| COC(=O)C1=CN(CC2CCCO2)C=C(C(=O)OC)C1c1ccccc1C(F)(F)F (stereo not shown) | 8.49% |
| CC1(C)Cc2c(cnn2-c2ccc(F)cc2)C(NC(=O)C(C)(C)O)C1 (stereo not shown) | -0.859% |
| COC(=O)C1=C(C(=O)OC)[C@@H]2N(C)c3ccc(OC)cc3[C@@]23C[C@@H](C(=O)OC)N(C(=O)COCc2ccccc2)C3=N1 | -55% |
| CCn1cc(C(=O)N2CCN(Cc3ccc4c(c3)OCO4)CC2)c(=O)c2ccc(C)nc21 | -1.84% |
| COc1cccc(-n2nc(C(=O)N3CC(C)CC(C)C3)c3ccccc3c2=O)c1 (stereo not shown) | 3.43% |
| CC(C(=O)O)n1cc(Cl)cn1 (stereo not shown) | 8.82% |
| CCN(CC(=O)NCc1cccs1)C(=O)CN(C)S(=O)(=O)c1ccc(C)cc1 | -27.3% |
| O=C(Cc1cccs1)NNC(=O)c1ccc(F)cc1 | 3.91% |
| CCCN1CCC(NC(=S)Nc2ccc([N+](=O)[O-])cc2)CC1 | -52.6% |
| Cc1nnc2c(NC(C)C)nc3ccccc3n12 | -26.8% |

| Structure (SMILES) | hERG current change (%, negative = inhibition) at 10uM |
| --- | --- |
| C/C(=N\NC(=O)C1(C)CC1(Br)Br)c1ccc(NC(=O)C2CCC2)cc1 (stereo not shown) | 7.51% |
| CCC1CCCCN1CCn1c(=S)[nH]c2cc(OC)c(OC)cc2c1=O (stereo not shown) | -25.4% |
| COCCNC(=O)C1CC2Cn3c(nc4cc5ccccc5cc43)C2N1C (stereo not shown) | -3.93% |
| COc1ccc(C(=O)Nc2c(N)nc(SCC(=O)Nc3ccc(NC(C)=O)cc3)[nH]c2=O)cc1 | 21.9% |
| O=C(CCNC(=O)c1ccc([N+](=O)[O-])cc1)Nc1ccc(N2CCOCC2)cc1N1CCOCC1 | -4.63% |
| CN(CC(=O)Nc1ccc(F)c(F)c1F)C1CCCCC1 | -52.5% |
| CCOP(=O)(c1ccccc1)C1(O)CCCCC1 (stereo not shown) | -1.86% |
| O=C(Nc1ccccc1C(=O)O)c1cc(S(=O)(=O)N2CCOCC2)cs1 | -66.4% |
| CC(=O)c1cccc(NC(=O)C2CCN(C(=O)c3ccccc3Cl)CC2)c1 | -0.359% |
| COc1ccc(-c2csc(NC(=O)c3c(OC)cccc3OC)n2)cc1 | 7.77% |
| CCCCC(CC)CNC(=O)C1C2C=CC(C2)C1C(=O)O (stereo not shown) | -4.63% |
| COc1ccc(N(CC(O)Cn2nnc3ccccc32)S(=O)(=O)c2ccc(C)cc2)cc1 (stereo not shown) | -64.6% |
| Cc1cc(C)c(NC(=O)CN(C)C(C)C(=O)N2CCc3ccccc32)c(C)c1 (stereo not shown) | -50.3% |
| C=CCNC(=O)c1onc(CSc2ccc(F)c(F)c2)c1C(=O)NCC=C | -64.5% |
| COc1cccc(C(=O)C2CCCN(Cc3c(C)n(C)n(-c4ccccc4)c3=O)C2)c1 (stereo not shown) | -21.2% |
| O=C(Nc1ccc(OCC(=O)N2CCOCC2)cc1)Nc1cccc(Cl)c1 | -7.18% |
| Cc1ccc(C(=O)OCCc2sc[n+](Cc3ccccc3)c2C)cc1.[Cl-] | -70.1% |
| O=C(NCc1ccncc1)c1cccc(F)c1 | 0.361% |
| O=C(O)C(=O)O.Oc1ccccc1CN1CCN(C(O)(c2ccccc2)c2ccccc2)CC1 | -46% |
| COc1cc(Br)c(CNCCc2ccc3c(c2)OCO3)cc1OC | -32% |
| CC(C(=O)Nc1ccc(C#N)cc1)N(C)CC(=O)Nc1cccc(F)c1 (stereo not shown) | -64.7% |
| O=C(Cn1cnc2c(cnn2-c2ccccc2)c1=O)Nc1cc(S(=O)(=O)N2CCOCC2)ccc1Cl | -32.2% |

| Structure (SMILES) | hERG current change (%, negative = inhibition) at 10uM |
| --- | --- |
| Cc1ccc(CN2CCN(C(=O)c3ccncc3)CC2)cc1.O=C(O)C(=O)O | -0.159% |
| Cc1ccc(N2CC(c3nc4ccccc4n3C)CC2=O)cc1 (stereo not shown) | -21.5% |
| O=C(CSc1nnc2c(Cl)cc(C(F)(F)F)cn12)NCc1ccc(F)cc1 | -4.27% |
| CN1CCc2nc(N)c(C#N)c(-c3ccccc3)c2C1 | -7.5% |
| COc1ccc(Nc2nc(C)c3ccccc3n2)cc1 | -17.4% |
| O=C(CCNS(=O)(=O)c1ccccc1C(F)(F)F)N1CCN(c2ccccc2O)CC1 | -26.9% |
| Cc1onc(-c2c(F)cccc2Cl)c1C(=O)NCc1cccs1 | -21.2% |
| Cc1cc(N2CCN(C)CC2)nc2ccccc12 | -0.28% |
| CCN(CC)S(=O)(=O)c1ccc(N2CCOCC2)c(NC(=O)c2cccc3c(=O)c(C)c(-c4ccccc4)oc23)c1 | -55% |
| COc1cccc(-c2onc3ccc(C(=O)/C=C/N(C)C)cc23)c1 | -31.4% |
| CCC1CCCCN1CCCNC(=O)c1ccc2c(c1)c(C)c(C)n2C (stereo not shown) | -35% |
| O=C(Nc1cc(Cl)ccc1-n1cncn1)c1ccc(F)c(S(=O)(=O)N2CCOCC2)c1 | -44.6% |
| CCn1c(/C=C\c2ccccc2C)nc2ccccc2c1=O | -19.1% |
| CCOC(=O)c1c(N)c2cc([N+](=O)[O-])ccc2n1C | 18.1% |
| CCOC(=O)N1CCC(n2c(SCC(=O)NCCC3=CCCCC3)nc3ccccc3c2=O)CC1 | -59.3% |
| CN1CCc2c1nc1ccccc1c2N.O=C(O)c1cc([N+](=O)[O-])ccc1Cl | -9.41% |
| O=C(/C=C/c1ccc(Cl)c([N+](=O)[O-])c1)c1cccnc1 | -6.3% |
| NC(=O)CSc1nc2ccccc2c(=O)n1CCc1ccccc1 | 8.93% |
| COc1cccc(NC(=O)CN2CCC(C)CC2)c1 | 1.52% |
| O=C(Nc1ccccc1)Nc1ccncc1 | 6.4% |
| COc1ccc(N2CCN(C(=O)CC34CC5CC(CC(C5)C3)C4)CC2)c([N+](=O)[O-])c1 | 0.229% |
| CC1=C[C@@H](C)[C@@H](c2ccc(C(F)(F)F)cc2)OC1=O | 7.01% |

| Structure (SMILES) | hERG current change (%, negative = inhibition) at 10uM |
| --- | --- |
| O=C(Nc1nnc(S(=O)(=O)N2CCOCC2)s1)c1ccccc1F | 16.7% |
| CCOc1cc(NC(=O)c2ccccn2)c(OCC)cc1NC(=O)c1cccc(C)c1 | 8.7% |
| O=C(O)c1cn(-c2ccccc2)nc1-c1cccnc1 | -1.94% |
| CCCCN(CCCNC(=O)CN1C(=O)COc2ccc(S(=O)(=O)N3CCC(C)CC3)cc21)Cc1ccccc1 | -76.6% |
| COc1ccc(CNC(=O)Nc2ccc([N+](=O)[O-])cc2)cc1 | 5.47% |
| COCCCNC(=O)c1ccccc1NS(C)(=O)=O | 4.15% |
| Fc1ccccc1CN(CCN1CCOCC1)C(=S)Nc1ccccc1Cl | -6.77% |
| O=c1c2ccccc2c(C=NCCCN2CCOCC2)c(O)n1Cc1ccccc1 | -47.7% |
| O=C(O)c1ccc(Oc2ccc(S(=O)(=O)c3ccc(C(=O)O)c(C(=O)O)c3)cc2)cc1 | 9.42% |
| COC(C[C@H]1O[C@@H]1C(=O)COCc1ccccc1)OC | 4.27% |
| Cc1cc(=O)oc2cc(OCC(=O)OC(C)C(=O)NC3CCCC3)ccc12 (stereo not shown) | 2.63% |
| COC(=O)c1[nH]c2ccccc2c1NC(=O)Oc1ccccc1 | 12% |
| Cc1cccc(CN2CCCC(C(=O)c3ccc4c5c(cccc35)CC4)C2)n1 (stereo not shown) | -40.7% |
| COC(=O)c1ccc(N=Cc2c(C(F)(F)F)[nH][nH]c2=O)cc1 | 27.2% |
| COc1ccc(CCNCC(O)COc2cccc(Br)c2)cc1OC (stereo not shown) | -67.3% |
| O=C(N/C(=C/c1cccs1)C(=O)N1CCCC1)c1ccccc1 | 6.44% |
| O=C(Nc1nccs1)c1ccc(S(=O)(=O)N2CCCCC2)cc1 | 3.29% |
| CN(C(=O)CSc1nnc(Cc2ccccc2F)n1N)C1CCS(=O)(=O)C1 (stereo not shown) | 9.76% |
| CS(=O)(=O)N1CCc2cc(S(=O)(=O)N3CCCCC3)ccc21 | -14.8% |
